Data taken from the supplement of paper PMC6607015.
Counter-ions that a name gives are not always drawn.

Legend:
Details in all cases: compound concentration in added solution (µM; 5 µl added to 20 µl cells): 10; 18 h
A431 [1] = experiment: LBPA endosome anti-LBPA integrated intensity (sum per cell), Z-score; higher = more LBPA staining
In short: (§1)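 The data are Z-scores, normalised in AcuityXpress, of integrated LBPA or filipin intensity in each cell, either whole-cell or restricted to LBPA endosomes. HeLa MZ or A431 cells, 3,500 per well in 20 µl, were seeded onto 5 µl of 10 µM compound solution in duplicate 384-well plates and incubated 18 h. Fixed cells were stained and imaged, with intensities extracted by MetaXpress segmentation.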

HeLa MZ [2] = experiment: as above
In short: as §1

A431 [3] = experiment: whole-cell filipin (free cholesterol) integrated intensity, Z-score; higher = more cholesterol staining
In short: as §1

HeLa MZ [4] = experiment: as above
In short: as §1

A431 [5] = experiment: filipin (cholesterol) integrated intensity within LBPA endosomes, Z-score; higher = more cholesterol in LBPA endosomes
In short: as §1

HeLa MZ [6] = experiment: as above
In short: as §1

Structure (SMILES) | LBPA endosome anti-LBPA integrated intensity (z-score) (A431 [1]) | LBPA endosome anti-LBPA integrated intensity (z-score) (HeLa MZ [2]) | whole-cell filipin (z-score) (A431 [3]) | whole-cell filipin (z-score) (HeLa MZ [4]) | filipin (z-score) (A431 [5]) | filipin (z-score) (HeLa MZ [6])
CN1CCCC(n2nc(Cc3ccc(Cl)cc3)c3ccccc3c2=O)CC1 (configuration not stated) [Azelastine HCl] | 3.18 | 2.26 | 1.79 | 0.915 | 2.29 | 3.01
CN1CCN(C2=Nc3ccccc3Oc3ccc(Cl)cc32)CC1 [Loxapine succinate] | 0.352 | 1.12 | 0.0252 | -0.743 | 0.0734 | -0.11
Cn1c(=O)c2c(ncn2C)n(C)c1=O [Caffeine] | -0.331 | -0.197 | -0.0359 | 0.547 | -0.318 | -0.108
CCOC(=O)OC(C)OC(=O)[C@@H]1N2C(=O)[C@@H](NC(=O)[C@H](N)c3ccccc3)[C@H]2SC1(C)C (some centres not stated) [Bacampicillin hydrochloride] | -0.503 | -1.29 | -0.749 | -0.787 | -0.467 | -0.528
CN[C@@H]1[C@H](O)[C@H](NC)[C@H]2O[C@@]3(O)C(=O)C[C@@H](C)O[C@H]3O[C@@H]2[C@H]1O [Spectinomycin dihydrochloride] | -0.507 | -0.585 | -0.388 | -0.158 | -0.451 | -0.309
CCOC1O[C@H]([C@@H](COCc2ccccc2)OCc2ccccc2)[C@H](OCc2ccccc2)[C@H]1O (some centres not stated) [Tribenoside] | 0.543 | 2.34 | 0.649 | 1.71 | 0.264 | 0.525
Cc1scc2c1N(C(=O)CN1CCN(C)CC1)c1ccccc1NC2=O [Telenzepine dihydrochloride] | -0.645 | 0.0897 | -0.931 | -0.897 | -0.595 | -0.401
CC(=O)OCC(=O)[C@@]1(O)CC[C@H]2[C@@H]3CCC4=CC(=O)CC[C@]4(C)[C@H]3[C@@H](O)C[C@@]21C [Cortisol acetate] | -0.325 | -0.845 | -0.384 | -0.119 | -0.306 | -0.404
Cc1nnc(NS(=O)(=O)c2ccc(N)cc2)s1 [Sulfamethizole] | -0.497 | -0.619 | -0.626 | -0.62 | -0.469 | -0.463
CC(CN(C)C)C(C)(O)Cc1ccc(Cl)cc1 (configuration not stated) [Clobutinol hydrochloride] | -0.559 | 0.835 | -0.328 | -0.426 | -0.624 | -0.205
O=C1NCCN1c1ncc([N+](=O)[O-])s1 [Niridazole] | -0.413 | 0.107 | -0.918 | -0.144 | -0.517 | -0.432
O=C(O)Cc1sc(-c2ccccc2)nc1-c1ccc(Cl)cc1 [Fentiazac] | -0.661 | -1.44 | -0.809 | -0.504 | -0.591 | -0.756
O=C1OCCN1/N=C/c1ccc([N+](=O)[O-])o1 [Furazolidone] | -0.473 | -0.0304 | -0.00282 | 0.522 | -0.483 | -0.65
Cc1cc(NC(=O)C2=C(O)c3ccccc3S(=O)(=O)N2C)no1 [Isoxicam] | -0.656 | -1.14 | -0.786 | -0.746 | -0.604 | -0.633
CC[C@H](C)C(=O)O[C@H]1C[C@@H](C)C=C2C=C[C@H](C)[C@H](CC[C@@H]3C[C@@H](O)CC(=O)O3)[C@H]21 [Lovastatin] | -0.976 | -1.31 | -0.714 | -0.104 | -0.696 | 0.121
Cc1ccnc(NS(=O)(=O)c2ccc(N)cc2)n1 [Sulfamerazine] | -0.529 | -1.13 | -0.353 | -0.0674 | -0.45 | -0.567
CCCCNc1ccc(C(=O)OCCOCCOCCOCCOCCOCCOCCOCCOCCOC)cc1 [Benzonatate] | -0.445 | -0.231 | -0.686 | -0.896 | -0.427 | -0.476
CCN(CC)CCc1nc(-c2ccccc2)no1 [Oxalamine citrate salt] | -0.387 | 0.162 | -0.277 | -0.546 | -0.442 | -0.374
C=CCSCC1Nc2cc(Cl)c(S(N)(=O)=O)cc2S(=O)(=O)N1 (configuration not stated) [Althiazide] | -0.575 | -1.6 | -0.613 | -0.588 | -0.491 | -0.642
COc1ccc(CN(CCN(C)C)c2ccccn2)cc1 [Pyrilamine maleate] | -0.379 | 0.813 | -0.723 | -0.374 | -0.426 | 0.0714
C[C@](N)(Cc1ccc(O)c(O)c1)C(=O)O [Methyldopa (L,-)] | -0.446 | -0.811 | -0.449 | 0.0391 | -0.366 | -0.319
CNCCC(Oc1ccc(C(F)(F)F)cc1)c1ccccc1 (configuration not stated) [Fluoxetine hydrochloride] | 2.5 | 0.902 | 0.302 | -0.115 | 2.19 | 1.62
CN1CCN(C(c2ccccc2)c2ccccc2)CC1 [Cyclizine hydrochloride] | -0.35 | 0.424 | -0.0386 | -0.181 | -0.285 | 0.0272
CCN1CCC[C@H]1CNC(=O)c1c(OC)ccc(Br)c1OC [Remoxipride Hydrochloride] | -0.395 | 0.278 | -0.41 | -0.384 | -0.372 | -0.266

Structure (SMILES) | LBPA endosome anti-LBPA integrated intensity (z-score) (A431 [1]) | LBPA endosome anti-LBPA integrated intensity (z-score) (HeLa MZ [2]) | whole-cell filipin (z-score) (A431 [3]) | whole-cell filipin (z-score) (HeLa MZ [4]) | filipin (z-score) (A431 [5]) | filipin (z-score) (HeLa MZ [6])
C[C@H]1C[C@H]2[C@@H]3CCC4=CC(=O)C=C[C@]4(C)[C@@]3(F)[C@@H](O)C[C@]2(C)[C@@]1(O)C(=O)CO [Betamethasone] | -0.442 | -0.354 | -0.547 | -0.354 | -0.536 | -0.463
OCCN(CCO)c1nc(N2CCCCC2)c2nc(N(CCO)CCO)nc(N3CCCCC3)c2n1 [Dipyridamole] | 0.808 | 0.577 | -0.543 | -0.536 | -0.2 | -0.39
Cc1cccc(Nc2ccncc2S(=O)(=O)NC(=O)NC(C)C)c1 [Torsemide] | -0.347 | -0.115 | 0.00281 | 0.228 | -0.452 | -0.394
CN(C)CCCN1c2ccccc2CCc2ccccc21 [Imipramine hydrochloride] | 0.746 | 0.11 | 0.885 | -0.699 | 1.08 | 0.828
CCCOc1cc(N)ccc1C(=O)OCCN(CC)CC [Propoxycaine hydrochloride] | 0.303 | 1.24 | 0.398 | 0.62 | -0.0905 | 0.287
N[C@@H]1CONC1=O [D-cycloserine] | -0.278 | -0.4 | -0.132 | -0.322 | -0.405 | -0.523
CN(C)[C@@H]1C(O)=C(C(N)=O)C(=O)[C@@]2(O)C(O)=C3C(=O)c4c(O)cccc4[C@@](C)(O)[C@H]3[C@H](O)[C@@H]12 [Oxytetracycline dihydrate] | -0.525 | -0.93 | -0.872 | -0.703 | -0.537 | -0.753
OCCOCCN1CCN(C(c2ccccc2)c2ccc(Cl)cc2)CC1 (configuration not stated) [Hydroxyzine dihydrochloride] | 0.255 | 0.53 | 0.266 | -0.465 | 0.492 | 0.489
C[C@]12CCC(=O)C=C1C=C[C@@H]1[C@@H]2CC[C@@]2(C)[C@H]1CC[C@@]21CCC(=O)O1 [Canrenone] | -0.209 | 1.1 | 0.452 | 1.37 | -0.0815 | 0.168
CC1(C)O[C@@H]2[C@@H](CO[C@@]3(COS(N)(=O)=O)OC(C)(C)O[C@@H]23)O1 [Topiramate] | -0.482 | -0.13 | -0.0917 | -0.317 | -0.419 | -0.514
C=CCc1ccccc1OCC(O)CNC(C)C (configuration not stated) [Alprenolol hydrochloride] | -0.146 | -0.138 | 0.0188 | 0.141 | -0.22 | -0.133
O=C(NCCNCC(O)COc1ccc(O)cc1)N1CCOCC1 (configuration not stated) [Xamoterol hemifumarate] | -0.337 | -0.849 | -0.403 | -0.263 | -0.407 | -0.533
COc1cnc(NS(=O)(=O)c2ccc(N)cc2)nc1 [Sulfameter] | -0.428 | -0.0725 | -0.426 | -0.359 | -0.447 | -0.542
N[C@@H](Cc1ccc(O)c(O)c1)C(=O)O [Levodopa] | -0.339 | -0.518 | -0.462 | -0.115 | -0.332 | -0.358
C[C@]1(Cn2ccnn2)[C@H](C(=O)O)N2C(=O)C[C@H]2S1(=O)=O [Tazobactam] | -0.572 | -0.303 | -0.35 | 0.00122 | -0.502 | -0.538
CC(Oc1ccccc1)C(=O)N[C@@H]1C(=O)N2[C@@H]1SC(C)(C)[C@@H]2C(=O)O (some centres not stated) [Phenethicillin potassium salt] | -0.589 | -1.24 | -0.612 | -0.336 | -0.493 | -0.525
Nc1ccc(S(=O)(=O)Nc2ccc(Cl)nn2)cc1 [Sulfachloropyridazine] | -0.463 | -0.899 | -0.227 | -0.78 | -0.494 | -0.56
NC(=O)C(c1ccccc1)(c1ccccc1)[C@@H]1CCN(CCc2ccc3c(c2)CCO3)C1 [Darifenacin hydrobromide] | 3.46 | 1.76 | 3.28 | 1.47 | 2.87 | 3.06
Nc1nc(=O)c2nc(CNc3ccc(C(=O)N[C@@H](CCC(=O)O)C(=O)O)cc3)cnc2[nH]1 [Folic acid] | -0.628 | -1.15 | -0.811 | -0.635 | -0.597 | -0.671
NNCCc1ccccc1 [Phenelzine sulfate] | -0.403 | -0.966 | -0.414 | -0.115 | -0.439 | -0.425
CCn1cc(C(=O)O)c(=O)c2ccc(C)nc21 [Nalidixic acid sodium salt] | -0.59 | -0.884 | -0.346 | -0.298 | -0.467 | -0.567
CCCCN(CCCC)CCCOC(=O)c1ccc(N)cc1 [Butacaine] | 1.72 | 1.93 | -0.324 | -0.451 | 0.0505 | 0.307
Nc1ccc(S(=O)(=O)Nc2cnc3ccccc3n2)cc1 [Sulfaquinoxaline sodium salt] | -0.491 | -0.359 | -0.235 | -0.279 | -0.43 | -0.432
